Assay outcomes: PubChem, several laboratories
Rows were chosen to be rich in hits. Some 1% of all compounds tested hit in one or more screens of this group.
L929 necroptosis: blocks zVAD induced death of L929 cells; L929 zVAD necroptosis rescue, ATP luminescence, 24 h; with zVAD 60 µM; viability rescue, % at 10 µM; 220,000 tested, 0.38% active; AID 1377;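 active = activation, scaled between plate controls, above about 75%, limit read from the data; inactive = activation under that limit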
S1P4 antagonist: human S1P4 receptor antagonism; O95977; S1P4-expressing cells, antagonist mode, reporter read-out; inhibition, % at 4.98 µM; 220,000 tested, 0.26% active; AID 1510; in the data active = inhibition above about 29%
Target sequence (O95977 whole entry, looked up): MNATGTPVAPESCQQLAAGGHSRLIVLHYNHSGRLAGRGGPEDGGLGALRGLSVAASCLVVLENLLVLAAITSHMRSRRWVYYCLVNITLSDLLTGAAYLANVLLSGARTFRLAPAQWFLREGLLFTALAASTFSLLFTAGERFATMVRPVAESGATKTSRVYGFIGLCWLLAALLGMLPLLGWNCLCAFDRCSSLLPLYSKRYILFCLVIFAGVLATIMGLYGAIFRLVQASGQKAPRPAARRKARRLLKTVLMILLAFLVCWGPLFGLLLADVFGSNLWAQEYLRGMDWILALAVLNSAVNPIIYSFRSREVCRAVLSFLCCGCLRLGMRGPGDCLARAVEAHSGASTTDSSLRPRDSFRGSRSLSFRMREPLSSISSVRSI
TNF death inh: inhibitors of TNF-alpha induced necroptosis in Jurkat FADD-/- cells; Jurkat FADD-/- TNF necroptosis rescue, ATP luminescence, 24 h; 0 = TNF only, 100 = no-TNF cells; 220,000 tested, 0.068% active; AID 463075; activation (protection from cell death), % at 10 µM;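 active = activation, meaning protection from cell death, of at least 50% relative to plate controls; inactive = activation below 50%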;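 also: necroptosis triggered by 40 ng/mL TNF-alpha added together with compound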
S1P4 agonist: agonists of human S1P4 receptor; activation, % at 4.98 µM; S1P4-expressing cell line, agonist reporter assay; O95977; 220,000 tested, 0.35% active; in the data active = activation above about 11%
Hsp70 act: Hsp70 transcriptional activation, primary screen | 200,000 tested, 0.04% active | HeLa Hsp70 promoter luciferase reporter, luminescence; scaled: vehicle 0, proteasome-inhibitor control 100% | activation, % at 10 µM;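 active = activation above the mean across all tested compounds plus 3 SD, cutoff set per campaign, cut at about 5.5% in these data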
HSV replic up: increases HSV replication in cells | HSV replication augmentation in cells, fold increase | maximum fold increase | 220,000 tested, 0.005% active | AID 1956; in the data active = maximum fold increase above about 1.5; tested in PC3 cells
S1P4 ag conf: confirmation of human S1P4 receptor agonists; shares compounds with S1P4 agonist; S1P4 agonist cell-based reporter assay; activation, % at 4.98 µM; 740 tested, 7% active; AID 1523; in the data active = activation above about 12%
S1P1 agonist: activates human S1P1, counter-screen for S1P4 agonists | shares compounds with S1P4 agonist | S1P1 agonist cell-based assay, activation | activation, % at 4.98 µM | 740 tested, 4% active; in the data active = activation above about 21%
Large screens that a line does not name were inactive (follow-up assays come after a bar, where shown).

Cc1ccc2nc(-c3ccc(NS(=O)(=O)c4ccccc4)cc3)sc2c1	none
O=C(NC(=S)NCCCN1CCOCC1)c1cccc2ccccc12	none
COc1ccc(/C=C(/C(=O)c2cccs2)N2C=CC=CC2=C(C#N)C#N)cc1	HSV replic up inconclusive
CCNc1ccc(C(=O)OCC(=O)N(Cc2ccccc2)C(C)(C)C)cc1[N+](=O)[O-]	none
COc1cc(C(F)(F)F)c(C(=O)N(C)Cc2ccc(Cl)c(Cl)c2)cn1	S1P4 agonist 14.7 (no result: Hsp70 act) | S1P4 ag conf inactive | S1P1 agonist inactive
COc1ccccc1N=c1oc2cc(O)ccc2cc1C(=O)NCC1CCCO1 (stereo not drawn)	S1P4 agonist 38.0 | S1P4 ag conf inactive | S1P1 agonist inactive
Cc1ccc(C(=O)/C=C2/NC(=O)CS2)cc1	S1P4 agonist 19.9 | S1P4 ag conf inactive | S1P1 agonist inactive
O=C(CN1C(=O)NC2(CCSC2)C1=O)N1CCN(c2ccc(F)cc2)CC1 (stereo not drawn)	S1P4 agonist 17.7 | S1P4 ag conf inactive | S1P1 agonist inactive
CCC(C)NCCC(=O)Nc1ccc(Cl)c(S(=O)(=O)Nc2ccc(Cl)cc2)c1 (stereo not drawn)	S1P4 agonist 19.1 | S1P4 ag conf inactive | S1P1 agonist inactive
O=C(CSc1nnc(NC(=O)Cc2ccccc2)s1)NCc1ccco1	S1P4 agonist 16.6 | S1P4 ag conf inactive | S1P1 agonist inactive
O=C(CCCC(=O)NCC1CCCO1)NCC1CCCO1 (stereo not drawn)	S1P4 agonist 38.7 | S1P4 ag conf inactive | S1P1 agonist inactive
CCOC(=O)CNc1ccc(C(=O)OCC)cc1[N+](=O)[O-]	none
CCCOc1ccccc1C1C(C(=O)OC)=CN(C(C)C)C=C1C(=O)OC	S1P4 agonist 18.0 | S1P4 ag conf inactive | S1P1 agonist inactive
O=C(COC(=O)CCSc1ccccc1)Nc1ccc(F)cc1Cl	S1P4 agonist 31.0 | S1P4 ag conf inactive | S1P1 agonist inactive
CC(C)(C)C(=O)Cn1c(=O)n(-c2ccc(F)cc2F)c(=O)c2sccc21	S1P4 agonist 95.2 | S1P4 ag conf inactive | S1P1 agonist inactive
Cc1cc(C)nc(/N=C(\N)Nc2cccc([N+](=O)[O-])c2)n1	S1P4 agonist 11.6 | S1P4 ag conf inactive | S1P1 agonist inactive
O=c1c2[nH]c3ccc(F)cc3c2ncn1CC1CCCO1 (stereo not drawn)	S1P4 agonist 37.5 (no result: Hsp70 act) | S1P4 ag conf inactive | S1P1 agonist inactive
CCc1nnc(NC=C2C(=O)OC(C)(C)OC2=O)s1	S1P4 agonist 18.5 | S1P4 ag conf inactive | S1P1 agonist inactive
O=C1N=C(C=c2ccc(=Cc3[nH]c(=O)[nH]c3O)cc2)C(=O)N1	none (no result: Hsp70 act)
O=C(Nc1ccc2oc(-c3ccncc3)nc2c1)c1c(F)c(F)c(F)c(F)c1F	none
CN(Cc1nc(-c2ccccc2)no1)C1CCOCC1	none (no result: Hsp70 act)
Cc1cc(NS(=O)(=O)c2ccc(NC(=O)CSc3nc4ncccc4[nH]3)cc2)nc(C)n1	none (no result: Hsp70 act)
COc1cccc(NC(=O)CN(c2cccc(OC)c2)S(C)(=O)=O)c1	none
CCCNc1ccc(C(=O)OCC)cc1[N+](=O)[O-]	S1P4 agonist 33.6 | S1P4 ag conf inactive | S1P1 agonist inactive
O=C(Nc1nnc(C2CC2)s1)c1ccc(S(=O)(=O)c2ccccc2)cc1	S1P4 agonist 14.1 | S1P4 ag conf inactive | S1P1 agonist inactive
CC(=O)Nc1ccc(S(=O)(=O)Oc2ccc(C(=S)N3CCCCC3)cc2)cc1	S1P4 agonist 28.9 | S1P4 ag conf inactive | S1P1 agonist inactive
C/C(=N\N1CCN(Cc2ccc(Cl)cc2)CC1)c1ccc(F)cc1	S1P4 agonist 74.7 (no result: Hsp70 act) | S1P4 ag conf inactive | S1P1 agonist inactive
Cc1ccc2nc(SCC(=O)NNC(=O)c3ccccc3)[nH]c2c1	none
CCOc1ccc(Oc2c(/C=N/NC(=O)COc3ccccc3OC)c(C)nn2-c2ccccc2)cc1	S1P4 agonist 22.1 | S1P4 ag conf inactive | S1P1 agonist inactive
Cc1ccc(Nc2c(-c3ccc(C)o3)nc3ncccn23)cc1	S1P4 agonist 11.0 (no result: Hsp70 act) | S1P4 ag conf inactive | S1P1 agonist inactive
O=C(O/N=C1\CCS(=O)(=O)c2sccc21)c1c(F)cccc1F	S1P4 agonist 33.0 | S1P4 ag conf inactive | S1P1 agonist inactive
O=C(Cn1nnc(-c2ccc(Cl)cc2)n1)NC1CCN(Cc2ccccc2)CC1	none
Cc1ccc(C(=O)COc2cc(C)nc3nncn23)cc1	none (no result: Hsp70 act)
CC1(C)CNc2cc([N+](=O)[O-])ccc2S1	none
O=C(CSc1ccccc1)NCc1cccnc1	none (no result: HSV replic up)
COc1ccc2cc(OC)c(C(=O)N3CCOCC3)cc2c1	S1P4 agonist 14.4 | S1P4 ag conf inactive | S1P1 agonist inactive
C#Cc1cccc(-n2nnc(C(C)=O)c2C)c1	S1P4 agonist 68.4 (no result: Hsp70 act) | S1P4 ag conf inactive | S1P1 agonist inactive
Cc1cc(C(=O)CN2C(=O)C(=O)N(Cc3ccccc3)C2=O)c(C)n1CC1COc2ccccc2O1 (stereo not drawn)	none
Cc1cc(C(=O)CN2C(=O)C(=O)N(Cc3ccccc3)C2=O)c(C)n1-c1ccccc1F	S1P4 agonist 13.0 | S1P4 ag conf inactive | S1P1 agonist inactive
O=C(Nc1ccc2ccccc2c1)N1CCN(c2ncccc2C(F)(F)F)CC1	S1P4 agonist 15.8 | S1P4 ag conf inactive | S1P1 agonist inactive
Cc1ccc(CN2CCN(Cc3cn[nH]c3-c3cccc(F)c3)CC2CCO)o1 (stereo not drawn)	S1P4 agonist 15.1 | S1P4 ag conf inactive | S1P1 agonist inactive
COc1ccc(/C=C/CN2CCCC(C(=O)c3ccc(OC)c(F)c3)C2)cc1 (stereo not drawn)	none
CC(=O)/C(=C\N(C)C)Sc1ccc(Cl)cc1	none (no result: Hsp70 act)
NC(=O)CSc1nnc(CSc2ncccn2)n1-c1ccccc1	none
COc1cccc(-c2noc(-c3ccc(Cl)nc3)n2)c1	none
Cc1ccc(/C=N/NC(=O)c2cccnc2)s1	S1P4 agonist 12.9 (no result: Hsp70 act) | S1P4 ag conf inactive | S1P1 agonist inactive
CN(Cc1ccccc1)c1nnc(N)s1	S1P4 agonist 13.4 (no result: L929 necroptosis, HSV replic up) | S1P4 ag conf inactive | S1P1 agonist inactive
COCCCn1c(=N)c(C(=O)NCC2CCCO2)cc2c(=O)n3ccccc3nc21 (stereo not drawn)	S1P4 agonist 11.5 | S1P4 ag conf inactive | S1P1 agonist inactive
O=C(CSc1nnc(NC(=O)Cc2ccc(F)cc2)s1)NCc1ccco1	none
COc1ccc(NC(=O)/C=C/c2cc(Br)ccc2OC)cc1	none
O=C(Cn1cnc2ccccc21)N1CCN(S(=O)(=O)c2ccccc2)CC1	S1P4 agonist 15.1 | S1P4 ag conf inactive | S1P1 agonist inactive
COc1ccc(C2NC(=S)NC3=C2CCc2cc(OC)ccc23)cc1 (stereo not drawn)	none
C/C=C(/C)C(=O)O[C@H]1[C@@H](O)c2c(ccc3ccc(=O)oc23)OC1(C)C	none
CCOC(=O)c1c(NC(=O)COC(=O)c2cc(OC)c(OC)cc2[N+](=O)[O-])sc(C)c1C	S1P4 agonist 16.5 | S1P4 ag conf inactive | S1P1 agonist inactive
O=C(O)C1CCC(NSc2ccccc2[N+](=O)[O-])CC1 (stereo not drawn)	none (no result: Hsp70 act)
CC(NS(=O)(=O)c1ccc(Br)cc1)C(c1cccs1)N1CCOCC1 (stereo not drawn)	none (no result: L929 necroptosis)
COCCN(C(C)=O)c1nnc(-c2ccccn2)s1	none
